From PubChem BioAssay
Sampled rows, rich in hits. Any-hit rate of the full collection: about 7.9%.
Lassa entry inh = blocks Lassa virus binding to or entry into cells; Lassa virus pseudotype entry inhibition, cell reporter; Potency, µM (top dose mostly 37.9 µM), for the others: top-dose activity change, negative = inhibition, hits mostly inhibitors; 1.2% of 300,000 active; calls by dose curve; tested in HEK293 cells; further: potency means the concentration at half of the fitted maximal effect; nearly all actives have a fitted effect of over 50% in size
HCMV antiviral = inhibitors of human cytomegalovirus; HFF cells, HCMV-luciferase reporter, 72 h; stronger effect = lower value; activity change, negative = inhibition, % at 57.5 µM; 4.5% of 410,000 active; in the data active means activity change below about -60%; inconclusive means no clear call, values can overlap the other calls; inactive means above about -39%
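Screen run at 2 compound doses on HFFs infected with reporter HCMV, MOI 1 PFU/cell. Luciferase activity from cell lysates at 72 h post infection gave inhibition relative to buffer-only and Salinomycin wells.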
MARV entry inh = Marburg virus entry inhibition; Potency, µM (highest dose often 37.8 µM), without a hit: top-dose activity change, negative = inhibition, hits mostly inhibitors; 1.8% of 300,000 active; Marburg virus pseudotyped entry inhibition, cell reporter; calls by dose curve; tested in HEK293 cells; further: potency means the concentration at half of the fitted maximal effect
FMDV inh = blocks foot and mouth disease virus | Potency, µM (doses to about 57.9 µM), inactives show at the top dose activity change, negative = inhibition, actives largely listed as inhibitors | FMDV antiviral cell-based qHTS | 1.2% of 410,000 active; calls by dose curve; tested in HEK293T cells; further: read-out not given here; potency means the concentration at half of the fitted maximal effect; nearly all actives have a fitted effect of over 45% in size
HCV inhibitor = inhibitors of hepatitis C virus infection; Huh7.5.1 HCVcc-Cre infection, luciferase reporter, 44 h; 3.4% of 340,000 active; AID 651820; Potency, µM (titrated, usually from 41.8 µM), inactives show at the highest dose activity change, negative = inhibition, hits mostly inhibitors; active means well fitted inhibition curve with a large enough effect; inconclusive means small, poorly fitted or top-dose-only effect, or another doubt; inactive means no such curve, though single readings can be large or run the other way; further: potency means the concentration at half of the fitted maximal effect
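1,000 cells/well; 4 h culture; + compound; + HCVcc-Cre (~0.5 moi); 44 h; luciferase substrate, RT 15 min; read 15 sec.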
An asterisk follows results filed as active; [ ] = dose if it differs, or a comment. On the % scale 0 is the no-effect control and ±100 the full control effect.

Screening Oc1ccc2ccccc2c1CNc1ccc(Br)cc1 returned HCMV antiviral -15.9, FMDV inh -9.2% and HCV inhibitor 2.51µM*.
For OC1CCCN(c2c3c(nc4cc(-c5cccc(F)c5)nn24)CCCC3)C1 (stereo not given) the results were Lassa entry inh inconclusive, HCMV antiviral 4.9, MARV entry inh inconclusive, FMDV inh 23.7% and HCV inhibitor 6.31µM*.
Screening Cc1nn2c(=O)cc(COC(=O)c3ccc(NC(=O)COc4ccc(C)c(C)c4)cc3)nc2s1 returned Lassa entry inh 10.5%[46.1 µM], HCMV antiviral -28.3 and FMDV inh 11.2µM*.
O=c1[nH]c(SCc2ccccc2Cl)nc2c1CCC2 was read as Lassa entry inh 17.3%, HCMV antiviral 18.0, MARV entry inh 5.6%, FMDV inh -4.7% and HCV inhibitor -21.5%.
CCCCOC(=O)c1cc(=O)[nH]c(=O)[nH]1 was read as HCMV antiviral -23.9, FMDV inh 0.0% and HCV inhibitor 1.5%.
Clc1ccc(Cn2ncc3c(N4CCN(c5ccccc5)CC4)ncnc32)cc1 was read as HCMV antiviral -102.2* and FMDV inh 12.6µM*.
`CO/C=C\C=C/c1nnn(-c2ccc(Cl)cc2)n1` gave Lassa entry inh -10.2%[46.1 µM], HCMV antiviral -63.7*, MARV entry inh inconclusive, FMDV inh 6.5% and HCV inhibitor -3.5%.
`CC1CCN(C2=NC(=O)/C(=C/c3ccccc3F)S2)CC1` gave Lassa entry inh inconclusive, HCMV antiviral inconclusive, MARV entry inh inconclusive, FMDV inh -5.5% and HCV inhibitor -16.6%.
For CN(Cc1ccccc1)S(=O)(=O)c1ccc(NC(=S)NC(=O)C2CCCCC2)cc1 the results were Lassa entry inh -11.0%, HCMV antiviral -5.7, MARV entry inh inconclusive, FMDV inh -16.3% and HCV inhibitor 10µM*.
For Cc1ccnn1CC(=O)N1CCOc2c(cc(-c3csc4ccccc34)cc2OC2CCOC2)C1 (stereo not given) the results were FMDV inh -0.4%.
Screening COc1ccc(C)cc1NC(=O)c1ccc2c(c1)N(Cc1cccc(Cl)c1)C(=O)c1ccccc1S2=O (stereo not given) returned Lassa entry inh 3.6%[46.1 µM], HCMV antiviral 25.2 and FMDV inh -17.0%.
COc1ccc(-c2noc(-c3ccc(N4CCN(c5ccccc5OC)CC4)c([N+](=O)[O-])c3)n2)cc1 was read as Lassa entry inh 14.5%[46.1 µM], HCMV antiviral 2.3, MARV entry inh -19.2%[46.1 µM] and FMDV inh -5.7%.
Screening COCc1c(C(=O)OCC(=O)N2c3ccccc3NC(=O)C2(C)C)oc2ccccc12 returned Lassa entry inh -8.2%, HCMV antiviral 7.5, MARV entry inh inconclusive, FMDV inh 25.1µM* and HCV inhibitor inconclusive.
Screening Cc1cccc(CN2CCC(C(=O)Nc3ccc(-n4nc(C)cc4C)cc3)CC2)n1 returned Lassa entry inh -7.1%, HCMV antiviral inconclusive, MARV entry inh 10.5%, FMDV inh -16.0% and HCV inhibitor 8.8%.
Screening COc1ccc2c(=O)c(C(=O)NCCc3ccc(OC)c(OC)c3)c[nH]c2c1 returned Lassa entry inh inconclusive, HCMV antiviral -4.5, MARV entry inh 7.3µM*, FMDV inh inconclusive and HCV inhibitor -27.3%.
`COC(=O)c1ccccc1NC(=O)Cn1c(=O)n(CCCC(=O)NCCc2ccc(OC)c(OC)c2)c(=O)c2ccccc21` gave Lassa entry inh 2.3%[46.1 µM], HCMV antiviral 13.0, MARV entry inh 1.6%[46.1 µM] and FMDV inh 8.4%.
N#C/C(=C\c1ccc(OCc2ccc(Cl)cc2Cl)cc1)c1nc2ccccc2[nH]1 was read as Lassa entry inh -0.5%[46.1 µM], HCMV antiviral 20.3 and FMDV inh -27.1%.
For CC(C)n1ncc2c(C(=O)NCCc3ccc(S(N)(=O)=O)cc3)cc(C3CC3)nc21 the results were Lassa entry inh inconclusive, HCMV antiviral -26.9, MARV entry inh inconclusive, FMDV inh -4.3% and HCV inhibitor -3.7%.
CCCOc1ccc(/C=C/C(=O)Nc2ccc([N+](=O)[O-])cc2C)cc1OC was read as Lassa entry inh -23.1%, HCMV antiviral -96.2*, MARV entry inh inconclusive, FMDV inh -0.4% and HCV inhibitor -17.9%.
O=C(C1CCCN1S(=O)(=O)c1cccc2nsnc12)N1CCN(c2ccc(F)cc2)CC1 (stereo not given) was read as HCMV antiviral -65.9*, FMDV inh -2.7% and HCV inhibitor -3.5%.
COc1ccccc1-c1ccnc(-n2ncc(C(=O)NCc3cccc(C)n3)c2C)n1 was read as FMDV inh -7.7%.
For CCOc1ccccc1NC(=O)Cn1nnc(C(=O)NCc2ccc3c(c2)OCO3)c1N the results were HCMV antiviral -11.3, FMDV inh -25.2% and HCV inhibitor -7.9%.
`CCCn1c(=O)n(C)c(=O)c2c(SCC(=O)Nc3cc(C)on3)nc(C(C)(C)C)nc21` gave HCMV antiviral -2.8, FMDV inh inconclusive and HCV inhibitor 10µM*.
CC(=O)ON(C(C)=O)S(=O)(=O)c1ccc(Cl)cc1 was read as FMDV inh -1.3%.
Screening COCCn1c(=O)c(-c2ccc(F)c(F)c2)nc2cncnc21 returned FMDV inh -1.4%.
Screening CSc1ccccc1C(=O)Nc1ccc(S(=O)(=O)NC2=NCCCCC2)cc1 returned HCMV antiviral 0.0, FMDV inh 10.7% and HCV inhibitor 2.5%.
For CN(C)c1ccc(-c2nc3ccccn3c2/N=C/c2ccc(Br)cc2)cc1 the results were Lassa entry inh 7.08µM*, HCMV antiviral inconclusive, MARV entry inh inconclusive, FMDV inh 12.6µM* and HCV inhibitor 24.9%.
Screening Oc1ccc2ccccc2c1CNc1ccc(Br)cn1 returned HCMV antiviral 45.8, FMDV inh 50.2% and HCV inhibitor inconclusive.
`O=C(COc1ccc(Cl)cc1)Nc1cccc(S(=O)(=O)NCc2ccco2)c1` gave HCMV antiviral -12.2, FMDV inh 52.7% and HCV inhibitor 31.6µM*.
Screening O=C(COC(=O)c1c2c(nc3ccccc13)/C(=C/c1ccco1)CC2)NC1CCCC1 returned Lassa entry inh 12.6µM*, HCMV antiviral -12.1, MARV entry inh inconclusive, FMDV inh 12.0% and HCV inhibitor inconclusive.
Screening CCOCCCn1c(=N)c(C(=O)NCC2CCCO2)cc2c(=O)n3cccc(C)c3nc21 (stereo not given) returned Lassa entry inh 6.6%[46.1 µM], HCMV antiviral -67.1*, MARV entry inh inconclusive and FMDV inh -22.4%.
Screening COc1ccc(CCNC(=O)CC2(CC3=NS(=O)(=O)c4ccccc4N3)CCCC2)cc1OC returned HCMV antiviral -7.8, FMDV inh 21.4% and HCV inhibitor inconclusive.
Screening Oc1ccc(CN2CCCCC2)c2cccnc12 returned Lassa entry inh -64.8%, HCMV antiviral -68.4*, MARV entry inh inconclusive and HCV inhibitor 6.31µM*.
Screening CCc1ccccc1NC(=O)C(NS(=O)(=O)c1ccc2c(c1)CCC(=O)N2)c1ccccc1 (stereo not given) returned Lassa entry inh 1.9%[46.1 µM], HCMV antiviral -15.1, MARV entry inh -4.8%[46.1 µM] and FMDV inh -13.6%.
